Unmarked numbers belong to inactive results. Activity calls are given as the source filed them. Calls come from the whole dose curve; as a rule, active = well fitted curve in the direction sought with a large enough effect; inactive = no such curve, though single readings can be large or run the other way.
Experiment: qHTS for small molecule inhibitors of Yes1 kinase: Counter Assay (AID 686950);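 note: no kinase present so only ADP-Glo detection of a fixed ADP amount is tested; luminescence from ADP-Glo reporting ADP in a fixed ATP and ADP mixture; 0% = DMSO wells with ATP plus ADP and -100% = ATP-only wells without ADP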
Conditions: series mostly up to 76.9 µM; activity change, negative = inhibition: at the top concentration
Source text: The Src family of non-receptor protein tyrosine kinases contains nine members, including Yes1, Src, Fyn, Lyn, and […]. These kinases have important roles in a variety of cellular functions, such as cell proliferation, survival, and differentiation. Src, the most well characterized member of this family, has been previously identified as a proto-oncogene. […] In melanoma, it has been shown that Yes1, and not other family members, such as Src, is functionally involved in the malignant phenotype. Additionally, a recent study examining the downregulation of Yes1 by shRNA found significant effects on cell survival/growth for basal-like and Her2-positive breast cancers. Despite the potential for Yes1 to be a target for the above-described cancers, there are very few reports on the identification of potent and selective inhibitors of Yes1 kinase. Antagonists of Yes1 would further elucidate Yes1 biology and help to confirm whether Yes1 is a viable target for therapeutic intervention in a variety of cancers.
A compound that inhibits Yes1 could be important for the treatment of various cancers in which Yes1 is highly expressed and can also be used as a tool compound to help further elucidate Yes1 biology. To that end, we have developed a sensitive HTS biochemical assay for Yes1 activity. This assay was screened against several small compound libraries to look for modulators of activity. The cherrypicked compounds were screened against this counter assay, which evaluates whether the compounds have any effect on the ADP-Glo detection kit. Compounds that show inhibition in this assay have interference with the detection system. Inactivity is the desired output for this assay.
NIH Molecular Libraries Probe Production Centers Network [MLPCN]
NIH Chemical Genomics Center [NCGC]
Two microliter of buffer (columns 1-48) are dispensed into Greiner, white solid-bottom 1536-well assay plates. Compounds (23 nL) are then transferred via Kalypsys pin tool equipped with 1536-pin array (10 nL slotted pins, V&P Scientific, San Diego, CA). The library compounds are in columns 5-48 and columns 1-4 serve as controls with DMSO. Following addition of compound and a 20 minute incubation, 1 uL of substrate/product mix (ATP and ADP from Sigma-Aldrich, St. Louis, MO) is added to columns 1, 2, 5-48 and 1 uL of substrate (ATP) is added to columns 3-4, and the plate is incubated for 60 minutes at room temperature. The amount of ADP is then quantified by the ADP-Glo Kit (Promega, Madison, WI). First, 2 uL of the first kit reagent is added, and the reaction is incubated for 45 minutes; then, 4 uL of the second kit reagent are added and the reaction is incubated for 30 minutes at which time the luminescence is read on a Viewlux plate reader (Perkin-Elmer, Waltham, MA). The final concentration of reagents in the reaction are 0.08 mM ATP and 0.02 mM ADP (or 0.1 mM ATP in the no ADP control columns), 100 uM EGTA, 10 mM MgCl2, 50 mM Tris pH 7.5, 1 mM DTT, 150 mM NaCl, 0.01% Brij-35, and 5% glycerol. Data are normalized to DMSO-treated control columns with ATP and […] (maximum signal) and with just ATP (minimum signal).

| SMILES | activity change, negative = inhibition | outcome |
| --- | --- | --- |
| CC[C@@]1(O)C(=O)OCc2c1cc1n(c2=O)Cc2cc3c(CN(C)C)c(O)ccc3nc2-1 | -0.118% | – |
| COc1ccc(CCN(C)CCCC(C#N)(c2ccc(OC)c(OC)c2)C(C)C)cc1OC (stereo unspecified) | – | inactive |
| O=C1c2c(O)ccc(O)c2C(=O)c2c(NCCNCCO)ccc(NCCNCCO)c21 | -17.2% | – |
| O=c1c(O)c(-c2ccc(O)c(O)c2)oc2cc(O)cc(O)c12 | -3.96% | – |
| Cn1ccc2cc3c(cc21)CCN3C(=O)Nc1cccnc1 | -4.83% | – |
| CC1(CN2CCC(n3c(=O)[nH]c4ccccc43)CC2)OCc2ccccc2-n2cccc21 (stereo unspecified) | 3.53% | – |
| CS(=O)(=O)CCNCc1ccc(-c2ccc3ncnc(Nc4ccc(OCc5cccc(F)c5)c(Cl)c4)c3c2)o1 | 2.74% | – |
| CN(C)C(=N)N=C(N)N | 4.38% | – |
| Cc1ccc(-c2cc(C(F)(F)F)nn2-c2ccc(S(N)(=O)=O)cc2)cc1 | 2.46% [at 154 µM] | – |
| Cc1cn([C@H]2C[C@H](N=[N+]=[N-])[C@@H](CO)O2)c(=O)[nH]c1=O | 0.443% | – |
| O=c1c(-c2ccc(O)cc2)coc2cc(O)cc(O)c12 | -4.54% | – |

Reference: PubChem BioAssay (NCATS)
